Laboratory results published in article PMC13494018.
Unmarked numbers belong to inactive results. The rule behind the calls is not given here.

Molecular target: CD276, Q5ZPR3
Sequence (Q5ZPR3 whole entry): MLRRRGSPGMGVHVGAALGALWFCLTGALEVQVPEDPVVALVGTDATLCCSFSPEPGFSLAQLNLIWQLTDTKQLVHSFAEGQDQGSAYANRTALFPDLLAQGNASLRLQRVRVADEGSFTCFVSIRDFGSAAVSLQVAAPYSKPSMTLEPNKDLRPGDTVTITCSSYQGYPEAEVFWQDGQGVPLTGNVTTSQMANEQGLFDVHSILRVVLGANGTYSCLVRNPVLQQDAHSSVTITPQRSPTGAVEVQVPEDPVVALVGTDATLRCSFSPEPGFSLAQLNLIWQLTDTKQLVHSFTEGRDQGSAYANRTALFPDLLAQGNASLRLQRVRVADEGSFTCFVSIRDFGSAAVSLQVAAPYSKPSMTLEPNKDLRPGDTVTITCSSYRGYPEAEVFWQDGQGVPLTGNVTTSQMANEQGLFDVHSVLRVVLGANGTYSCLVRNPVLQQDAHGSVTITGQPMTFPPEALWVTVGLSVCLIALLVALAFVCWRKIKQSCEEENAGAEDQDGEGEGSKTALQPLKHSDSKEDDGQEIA

Row | Binder | binding in a display sort
1 | design_614_ef6b398b-10cb-4a07-8087-96dafb4f9c83_1258_dldesign_0_cycle1_af2pred (protein) AEQEKAAQLALNTAKAALKRAKAGSAEEARAAAETAKLAAEAAKVNSTDPAVIKEAEKVAEETKKVAEAK | not found
2 | design_615_ab801fab-270b-4f6a-b2b5-83c165df418c_650_dldesign_0_cycle1_af2pred (protein) SSEREVLEAEGREWGRLIAAADAVSPALAAEVARALAEKAVADPGFLYALNVAVATVAREGSPAAAAVARAALAEASKAVIAKL | not found
3 | design_614_ef6b398b-10cb-4a07-8087-96dafb4f9c83_1043_dldesign_0_cycle1_af2pred (protein) AAAEAAAVSKKAAELAKKALEKAKRMSPEEAINLAFQVATQAIRLGADAEAAINAIKIASEKGPEAGLKYLAEALEK | not found
4 | design_615_ab801fab-270b-4f6a-b2b5-83c165df418c_121_dldesign_0_cycle1_af2pred (protein) GKDEELAKEAKKIAEAAEGVAASALALAAQPGLLAAAAAFARKAAEELERLGKENSKELEKVAKKEAKRAKEAAERVEAALKAATA | not found
5 | design_615_ab801fab-270b-4f6a-b2b5-83c165df418c_0_dldesign_0_cycle1_af2pred (protein) AAAERLAQRLEAARLIAEAAGVPEEVARRVAELVADPATFPEAVALAKAVGGGAMLILAAARSGSLENARKMAEAAA | not found
6 | design_614_ef6b398b-10cb-4a07-8087-96dafb4f9c83_1693_dldesign_0_cycle1_af2pred (protein) AEELREEAERLREESRRLREEGIKGNAEEARKALLEINRNAGRLARLAVEASQLDPEVAAVANEALAEALENARALDETRRKLAA | not found
7 | design_615_ab801fab-270b-4f6a-b2b5-83c165df418c_67_dldesign_0_cycle1_af2pred (protein) AVKEEAQKVLAESLEYMEKYKDDKEVVAEFNKAANYASKAITGPEETGKEYLAKAKEYLEKGKALAKEKEA | not found
8 | design_614_ef6b398b-10cb-4a07-8087-96dafb4f9c83_884_dldesign_0_cycle1_af2pred (protein) MAVSDTLATNLATAERLLQRGIELAKTDPQAGIAQLRAAEILAQGTAAAAAAAGDTATAARAQAVAERARQAIEEV | binds (active)
9 | design_615_ab801fab-270b-4f6a-b2b5-83c165df418c_702_dldesign_0_cycle1_af2pred (protein) GEELREKAEKEAKQTLELVEGALEYAKTASPEAAALMEKALEEVKKLIELGKKSDAEEYAKYVEKARKVAFNAIAQATALIAA | not found
10 | design_614_ef6b398b-10cb-4a07-8087-96dafb4f9c83_1491_dldesign_0_cycle1_af2pred (protein) EERLKEILKLIKEAKKALEESPQLAAQKLAEAAELASEFPEIAVAAVRAIAFAPNPERAKEALEEALKLAEEALKK | not found
11 | design_614_ef6b398b-10cb-4a07-8087-96dafb4f9c83_1060_dldesign_0_cycle1_af2pred (protein) SAVEVLKRSIEAVARQALEAAERLIELDPELGERAREEVERLRAEALAAADADPAEGGALLVELLRLNAEIRRRAEELE | not found
12 | design_615_ab801fab-270b-4f6a-b2b5-83c165df418c_110_dldesign_0_cycle1_af2pred (protein) SAELAKLNGEALELAKLGAEEGAEYAEKAMELVIEAARLAGDEEGAKYAEEMREEALKAAKESPKEAAQIVMTALSRVFSRIAA | not found
13 | design_614_ef6b398b-10cb-4a07-8087-96dafb4f9c83_1766_dldesign_0_cycle1_af2pred (protein) ARAELEAQLAKAKEAAAQAQAAAAQLAALGGTATAAAITAAAQRALAAAEADLSKAPEALTFLQALLQQAQHQVAQLT | not found
14 | design_614_ef6b398b-10cb-4a07-8087-96dafb4f9c83_1557_dldesign_0_cycle1_af2pred (protein) SAAAAALAAANAEIDAHAARAVELAAGLPHAEEVRALITAGAAAAKSGTQLAEAFRLFSEAARLSNEATRAELRKAIAAANKAALA | not found
15 | design_615_ab801fab-270b-4f6a-b2b5-83c165df418c_662_dldesign_0_cycle1_af2pred (protein) AAAQAKALAAEAKAYIAKAKEAAAAGNLGEAAQLASKALLKAAQAANLDPAFAPVLDEAQATVEAIAAAQAAAA | not found
16 | design_614_ef6b398b-10cb-4a07-8087-96dafb4f9c83_875_dldesign_0_cycle1_af2pred (protein) AAARARLAAALEVAKVAADLEANAKANPATAALASATATATIKHAAAIVAEVDPAAGAAVAAAATAAEAIAIITAALKAA | not found
17 | design_615_ab801fab-270b-4f6a-b2b5-83c165df418c_209_dldesign_0_cycle1_af2pred (protein) SAQAQEAATRAAEALARHLARQVAEHGVSDADFEGNVDILVALGRQSAAAGEAAAAVLEEAKAADPERFGAAAERLKAAAAEAK | not found
18 | design_615_ab801fab-270b-4f6a-b2b5-83c165df418c_149_dldesign_0_cycle1_af2pred (protein) AAAALEAIRDEGAATLTALAGPQLGALFRVAVQAAISGKLELAEQLLDAVVAEAAAINPAAAEKAKELKALALAIARA | not found
19 | design_615_ab801fab-270b-4f6a-b2b5-83c165df418c_137_dldesign_0_cycle1_af2pred (protein) MEKEKELLKKAKELYEAAKTMAEVAKNAVALGHRSGALAAIKGIEQAAKAIEELAKEAKDEEVKKKIKELAKEAKKLAEEMKKLAEKA | not found

Row | Binder | binding in a display sort
20 | design_614_ef6b398b-10cb-4a07-8087-96dafb4f9c83_950_dldesign_0_cycle1_af2pred (protein) AAAAAERTLAGIETLLEILRAAAADPRVTPAQLRAVINAARTAVEELERLDPELGREARERVEAAAREAEAAV | not found
21 | design_614_ef6b398b-10cb-4a07-8087-96dafb4f9c83_2152_dldesign_0_cycle1_af2pred (protein) GAAEEERRRHQEAVERAEAAVKELEALAKQLAADPHGAVFAQAMVDQARRALEEAKTGDLETAEEALRVITSNLEMAKAIL | not found
22 | design_614_ef6b398b-10cb-4a07-8087-96dafb4f9c83_1163_dldesign_0_cycle1_af2pred (protein) EAAREAALALMNEALALLVEETGRDPRLAPALALMSKAVIEMAKDPEKGIELAEKAAEEAKKVDPEVGEKVKKLVEEAKKAVKA | not found
23 | design_615_ab801fab-270b-4f6a-b2b5-83c165df418c_622_dldesign_0_cycle1_af2pred (protein) VTPEEAHQALASTVMRLAQQLGLSGGAISTGLRLASEAARAFAEDPEKMRKVVEEGAKKIEALEGEKGKVVGEELRRKAEEIVA | not found
24 | design_614_ef6b398b-10cb-4a07-8087-96dafb4f9c83_1662_dldesign_0_cycle1_af2pred (protein) SEEAQKKLEEAKRLLELAKEKLATDPQQGLVYALEAQELAAEALKDPEFAEEAQEILEEASRVASQAAARAIAQAQA | not found
25 | design_614_ef6b398b-10cb-4a07-8087-96dafb4f9c83_1883_dldesign_0_cycle1_af2pred (protein) EEEKKKLEEIKKLLEKAMEEAIKLVAADPEVQKRLKELAEELKKAETAGEAIRVALRAASVAGQVNPEAARVILTAAEEGAKLAK | not found
26 | design_614_ef6b398b-10cb-4a07-8087-96dafb4f9c83_1110_dldesign_0_cycle1_af2pred (protein) GEELAESAKKLMEVLKDVAKDAAARDPANAAKYLADAKKAEEEAKKALEESPEKGMQAAQDALAKFQKAAIAAAKA | not found
27 | design_614_ef6b398b-10cb-4a07-8087-96dafb4f9c83_1173_dldesign_0_cycle1_af2pred (protein) LLEEALALGAEAIAEGQEAIALAVALGPEFQPFALELSRLMARIAAAQIQLVRDPEAGAAALREEIEELRRAIQELLDSL | not found
28 | design_615_ab801fab-270b-4f6a-b2b5-83c165df418c_234_dldesign_0_cycle1_af2pred (protein) LEESARKAAELALDLAKYAAANPATAPQALASIAGLARNAIEAGAEAAKLMAEALKKGAEYVAKNGTAAQAEQVKAIRERAERGAREA | not found
29 | design_615_ab801fab-270b-4f6a-b2b5-83c165df418c_251_dldesign_0_cycle1_af2pred (protein) AAAAAEAAAVQARGGALLDELKERTSELSPEAVSRASLLLTRGLTYASQPATLAEGRRYVDEAEAIIRSA | not found
30 | design_614_ef6b398b-10cb-4a07-8087-96dafb4f9c83_2192_dldesign_0_cycle1_af2pred (protein) AAAALQAATIALGSLRALAESARRSNAESAKKLAELAEDLAADAKANAAKAAADPAYAAQAKAVAEEAKRALEETKRIAEEKAEA | not found
31 | design_615_ab801fab-270b-4f6a-b2b5-83c165df418c_671_dldesign_0_cycle1_af2pred (protein) SPDAVAARGYLAMLRAAVAELERAAEELARDPEKAAEARALVERARALLAEAEALLADPAQAAAAAAAARAALEEVLEFIRRARELAA | not found
32 | design_615_ab801fab-270b-4f6a-b2b5-83c165df418c_555_dldesign_0_cycle1_af2pred (protein) AAAALAAAAAAARAAATAALAETLELAEEAQRLGDSETSLALSRQANRIAGLYIAGVRDPRLAPEAGKRAEELRREAERLYKEAL | not found
33 | design_614_ef6b398b-10cb-4a07-8087-96dafb4f9c83_2028_dldesign_0_cycle1_af2pred (protein) NAAAAEMAAAAAAFAATAAAAVTLSPEAGRKAVSAAFTAALTAISALGATASDEQTVAAMNTVWSTYIAATTALQAKAA | not found
34 | design_615_ab801fab-270b-4f6a-b2b5-83c165df418c_597_dldesign_0_cycle1_af2pred (protein) AAAAEAITKATLAAIEKTAEKIVEAAEKATPEEAKKLAESVKKLAETGVGIATAASPELGKEAKEKAEKLKEKAKEAVKKVKE | not found
35 | design_615_ab801fab-270b-4f6a-b2b5-83c165df418c_246_dldesign_0_cycle1_af2pred (protein) AEREEAALAEAEKALAEAKKLVEAALADPATAATTVGEATALLTAAIERASREVSPERALEVAQEAARIQADGIKALA | not found
36 | design_614_ef6b398b-10cb-4a07-8087-96dafb4f9c83_1868_dldesign_0_cycle1_af2pred (protein) TAAIATATIVALTKTASRSSVEDAKKLVEVAVGIAASLSAADAKAAIDAGLKVAKELAEEKNTETASVVAKELEKGGAKVAAEKA | not found
37 | design_615_ab801fab-270b-4f6a-b2b5-83c165df418c_153_dldesign_0_cycle1_af2pred (protein) SAAGEIGAKAIEAMKKAYEYAKLYESGEDEKAKEKAKEAAEKLKELAKEAAKAGAAGARLAKVAKASAENALKIAKE | not found
38 | design_614_ef6b398b-10cb-4a07-8087-96dafb4f9c83_2138_dldesign_0_cycle1_af2pred (protein) SEALRAEAARLANAALALLSRASVAFGNALSPTLATAVDAFLAADREGDAETRLAVARAALAAAEAAVAAAAAAA | not found
